Data from paper PMC8384837, “Expanding the binding specificity for RNA recognition by a PUF domain”.
Changes are numbered by the printed parent chain.

Tests used:
Test in all cases: yeast three-hybrid, YBZ-1, SC-Leu-His + 0.5 mM 3-AT, 4 days
Settings in all cases: tags: N-Gal4 AD-HA kept; label: inside an RPR1-promoter hybrid RNA with tandem MS2 sites; ssRNA
PUM1 PUF domain R3-FSR = PUM1 PUF domain R3-FSR (Homo sapiens, UniProt Q14671 828-1176, C935F;R936S;Q939R)
How it was run: (§1)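 Sequencing with Illumina followed PCR amplification of the repeat regions from transformants grown four days on SC-Leu (input) or SC-Leu-His + 0.5 mM 3-AT (selection). The transformants were strain YBZ-1 with a LexA–MS2 coat fusion and a HIS3 reporter, carrying Pumilio-1 PUF domain libraries and matching RNA elements. The interaction score is the log change in variant frequency from input to selection, computed in log2 with a pseudocount of 1 for absent variants.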

PUM1 PUF domain R3-CRV = PUM1 PUF domain R3-CRV (Homo sapiens, UniProt Q14671 828-1176, Q939V)
How it was run: as §1

PUM1 PUF domain R7-IFV = PUM1 PUF domain R7-IFV (Homo sapiens, UniProt Q14671 828-1176, S1079I;N1080F;E1083V)
How it was run: as §1

PUM1 PUF domain R4-LGL = PUM1 PUF domain R4-LGL (Homo sapiens, UniProt Q14671 828-1176, N971L;H972G;Q975L)
How it was run: as §1

PUM1 PUF domain R6-FYQ = target: T1, PUM1 PUF domain R6-FYQ (Homo sapiens, UniProt Q14671 828-1176, N1043F)
T1 sequence: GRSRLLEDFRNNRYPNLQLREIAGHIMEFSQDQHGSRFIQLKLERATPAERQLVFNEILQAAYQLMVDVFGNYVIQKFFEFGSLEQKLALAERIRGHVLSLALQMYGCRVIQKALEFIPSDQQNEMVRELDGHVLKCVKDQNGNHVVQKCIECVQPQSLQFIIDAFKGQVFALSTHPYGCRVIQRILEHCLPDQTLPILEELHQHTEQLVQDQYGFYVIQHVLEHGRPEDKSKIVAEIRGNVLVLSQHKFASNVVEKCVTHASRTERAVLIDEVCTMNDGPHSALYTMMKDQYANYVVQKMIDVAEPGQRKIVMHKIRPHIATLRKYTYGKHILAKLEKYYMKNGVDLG
How it was run: as §1

PUM1 PUF domain R6-LWG = target: T2, PUM1 PUF domain R6-LWG (Homo sapiens, UniProt Q14671 828-1176, N1043L;Y1044W;Q1047G)
T2 sequence: T1 sequence with F216L, Y217W, Q220G
How it was run: as §1

PUM1 PUF domain R6-QYS = target: T3, PUM1 PUF domain R6-QYS (Homo sapiens, UniProt Q14671 828-1176, N1043Q;Q1047S)
T3 sequence: T1 sequence with F216Q, Q220S
How it was run: as §1

PUM1 PUF domain R4-SLS = PUM1 PUF domain R4-SLS (Homo sapiens, UniProt Q14671 828-1176, N971S;H972L;Q975S)
How it was run: as §1

PUM1 PUF domain R5-MRV = PUM1 PUF domain R5-MRV (Homo sapiens, UniProt Q14671 828-1176, C1007M;Q1011V)
How it was run: as §1

PUM1 PUF domain R4-PWG = PUM1 PUF domain R4-PWG (Homo sapiens, UniProt Q14671 828-1176, N971P;H972W;Q975G)
How it was run: as §1

PUM1 PUF domain R7-RRV = PUM1 PUF domain R7-RRV (Homo sapiens, UniProt Q14671 828-1176, S1079R;N1080R;E1083V)
How it was run: as §1

PUM1 PUF domain R5-QCL = PUM1 PUF domain R5-QCL (Homo sapiens, UniProt Q14671 828-1176, C1007Q;R1008C;Q1011L)
How it was run: as §1

PUM1 PUF domain R5-NAV = PUM1 PUF domain R5-NAV (Homo sapiens, UniProt Q14671 828-1176, C1007N;R1008A;Q1011V)
How it was run: as §1

PUM1 PUF domain R5-EGE = PUM1 PUF domain R5-EGE (Homo sapiens, UniProt Q14671 828-1176, C1007E;R1008G;Q1011E)
How it was run: as §1

PUM1 PUF domain R5-RAD = PUM1 PUF domain R5-RAD (Homo sapiens, UniProt Q14671 828-1176, C1007R;R1008A;Q1011D)
How it was run: as §1

PUM1 PUF domain R5-LYD = PUM1 PUF domain R5-LYD (Homo sapiens, UniProt Q14671 828-1176, C1007L;R1008Y;Q1011D)
How it was run: as §1

PUM1 PUF domain R4-LFW = PUM1 PUF domain R4-LFW (Homo sapiens, UniProt Q14671 828-1176, N971L;H972F;Q975W)
How it was run: as §1

PUM1 PUF domain R7-DHV = PUM1 PUF domain R7-DHV (Homo sapiens, UniProt Q14671 828-1176, S1079D;N1080H;E1083V)
How it was run: as §1

PUM1 PUF domain R3-RVQ = PUM1 PUF domain R3-RVQ (Homo sapiens, UniProt Q14671 828-1176, C935R;R936V)
How it was run: as §1

PUM1 PUF domain R3-GHF = PUM1 PUF domain R3-GHF (Homo sapiens, UniProt Q14671 828-1176, C935G;R936H;Q939F)
How it was run: as §1

With “GGCUAGAACUAGUGGAUCCCCCGGCGCCCGGCGGCUCGAGCCCGGGUAAGUGUAAGUAGUCUGCAUGCCGCCGGGCGCCAUGCCUGCAGGUCGACUCUAGAAAACAUG” the binding signal (PUM1 PUF domain R3-FSR) was 3.48 log2 enrichment (interaction score) and the binding signal (PUM1 PUF domain R3-CRV) was 1.31 log2 enrichment (interaction score).

For “GGCUAGAACUAGUGGAUCCCCCGGCGCCCGGCGGCUCGAGCCCGGGUAAGUAUAAAUAGUCUGCAUGCCGCCGGGCGCCAUGCCUGCAGGUCGACUCUAGAAAACAUG”, the binding signal (PUM1 PUF domain R7-IFV) was 2.59 log2 enrichment (interaction score).

In the case of “GGCUAGAACUAGUGGAUCCCCCGGCGCCCGGCGGCUCGAGCCCGGGUAAGUGUAAAUAGUCUGCAUGCCGCCGGGCGCCAUGCCUGCAGGUCGACUCUAGAAAACAUG”, the binding signal (PUM1 PUF domain R4-LGL) is reported as 3.33 log2 enrichment (interaction score), the binding signal (PUM1 PUF domain R6-FYQ) is reported as 4.7 log2 enrichment (interaction score) and the binding signal (PUM1 PUF domain R3-CRV) is reported as 2.9 log2 enrichment (interaction score). For the same sequence, the binding signal (PUM1 PUF domain R6-LWG) was 6.16 log2 enrichment (interaction score), the binding signal (PUM1 PUF domain R6-QYS) was 3.68 log2 enrichment (interaction score) and the binding signal (PUM1 PUF domain R4-SLS) was 2.39 log2 enrichment (interaction score). For the same sequence, the binding signal (PUM1 PUF domain R5-MRV) was 1.85 log2 enrichment (interaction score) and the binding signal (PUM1 PUF domain R4-PWG) was 5.84 log2 enrichment (interaction score).

With “GGCUAGAACUAGUGGAUCCCCCGGCGCCCGGCGGCUCGAGCCCGGGUAAGUCUAAAUAGUCUGCAUGCCGCCGGGCGCCAUGCCUGCAGGUCGACUCUAGAAAACAUG” the binding signal (PUM1 PUF domain R7-RRV) was 4.92 log2 enrichment (interaction score).

In the case of “GGCUAGAACUAGUGGAUCCCCCGGCGCCCGGCGGCUCGAGCCCGGGUAAGUGUACAUAGUCUGCAUGCCGCCGGGCGCCAUGCCUGCAGGUCGACUCUAGAAAACAUG”, the binding signal (PUM1 PUF domain R4-PWG) is reported as 5.43 log2 enrichment (interaction score).

“GGCUAGAACUAGUGGAUCCCCCGGCGCCCGGCGGCUCGAGCCCGGGUAAGUGUGAAUAGUCUGCAUGCCGCCGGGCGCCAUGCCUGCAGGUCGACUCUAGAAAACAUG” was tested, and the binding signal (PUM1 PUF domain R5-QCL) was 2.87 log2 enrichment (interaction score), the binding signal (PUM1 PUF domain R5-NAV) was 1.26 log2 enrichment (interaction score) and the binding signal (PUM1 PUF domain R5-EGE) was 2.78 log2 enrichment (interaction score). The binding signal (PUM1 PUF domain R5-MRV) was 2.45 log2 enrichment (interaction score).

In the case of “GGCUAGAACUAGUGGAUCCCCCGGCGCCCGGCGGCUCGAGCCCGGGUAAGUGUUAAUAGUCUGCAUGCCGCCGGGCGCCAUGCCUGCAGGUCGACUCUAGAAAACAUG”, the binding signal (PUM1 PUF domain R5-RAD) is reported as 1.31 log2 enrichment (interaction score), the binding signal (PUM1 PUF domain R5-LYD) is reported as 3.06 log2 enrichment (interaction score) and the binding signal (PUM1 PUF domain R5-NAV) is reported as 2.55 log2 enrichment (interaction score). The binding signal (PUM1 PUF domain R5-MRV) was 2.34 log2 enrichment (interaction score).

For “GGCUAGAACUAGUGGAUCCCCCGGCGCCCGGCGGCUCGAGCCCGGGUAAGUGUCAAUAGUCUGCAUGCCGCCGGGCGCCAUGCCUGCAGGUCGACUCUAGAAAACAUG”, the binding signal (PUM1 PUF domain R5-RAD) was 2.61 log2 enrichment (interaction score).

With “GGCUAGAACUAGUGGAUCCCCCGGCGCCCGGCGGCUCGAGCCCGGGUAAGUGUAUAUAGUCUGCAUGCCGCCGGGCGCCAUGCCUGCAGGUCGACUCUAGAAAACAUG” the binding signal (PUM1 PUF domain R4-LFW) was 3.89 log2 enrichment (interaction score) and the binding signal (PUM1 PUF domain R4-PWG) was 6.71 log2 enrichment (interaction score).

With “GGCUAGAACUAGUGGAUCCCCCGGCGCCCGGCGGCUCGAGCCCGGGUAAGUUUAAAUAGUCUGCAUGCCGCCGGGCGCCAUGCCUGCAGGUCGACUCUAGAAAACAUG” the binding signal (PUM1 PUF domain R7-RRV) was 4.01 log2 enrichment (interaction score) and the binding signal (PUM1 PUF domain R7-DHV) was 5.24 log2 enrichment (interaction score).

“GGCUAGAACUAGUGGAUCCCCCGGCGCCCGGCGGCUCGAGCCCGGGUAAGUGUAAUUAGUCUGCAUGCCGCCGGGCGCCAUGCCUGCAGGUCGACUCUAGAAAACAUG” was tested, and the binding signal (PUM1 PUF domain R3-CRV) was 1.05 log2 enrichment (interaction score), the binding signal (PUM1 PUF domain R3-RVQ) was 2.03 log2 enrichment (interaction score) and the binding signal (PUM1 PUF domain R3-GHF) was 2.21 log2 enrichment (interaction score).
